# Measurements reported in PubChem BioAssay (NCI).
# Compounds without any hit were thinned out: in the full panel of roughly 83,000, 20% have a hit.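 48-hour exposure, single concentration, 96-well plates; percent growth endpoint where 0 means no net growth. Active: below 10.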 Values without a mark were called inactive. Active and inactive are the calls of the source.
# Key:
# Assay in all cases: NCI-60 one-dose screen, 48 h (100 = growth as untreated, 0 = no growth, -100 = all killed)
# Details in all cases: 10 µM unless noted
# [1] = tested on: SR leukemia
# [2] = tested on: RPMI-8226 leukemia
# [3] = tested on: OVCAR-8 ovarian
# [4] = tested on: OVCAR-5 ovarian
# [5] = tested on: OVCAR-4 ovarian
# [6] = tested on: SK-OV-3 ovarian
# [7] = tested on: IGROV1 ovarian
# [8] = tested on: OVCAR-3 ovarian
# [9] = tested on: HS 578T breast
# [10] = tested on: T-47D breast
# [11] = tested on: BT-549 breast
# [12] = tested on: MDA-MB-435 melanoma
# [13] = tested on: SW-620 colon
# [14] = tested on: MCF7 breast
# [15] = tested on: HCT-116 colon
# [16] = tested on: HCC-2998 colon
# [17] = tested on: KM12 colon
# [18] = tested on: NCI/ADR-RES ovarian
Compound,growth [1],growth [2],growth [3],growth [4],growth [5],growth [6],growth [7],growth [8],growth [9],growth [10],growth [11],growth [12],growth [13],growth [14],growth [15],growth [16],growth [17],growth [18]
O=C(Cc1cccc(OC(F)(F)F)c1)Nc1ccc(CCCCc2nnc(NC(=O)Cc3ccccn3)s2)nn1,41.3%,6.13% (active),65%,86.7%,76.3%,75.1%,78.9%,87.3%,79.3%,30.3%,48.7%,85.1%,100%,79.7%,40%,91%,69.4%,–
O=C1Nc2c(C(=O)O)cccc2/C1=N/c1n[nH]c(=S)s1,84.6%,87.7%,91%,98%,87.9%,85.7%,83%,99.1%,87%,68.4%,116%,88.4%,88.1%,80.8%,–,103%,75.4%,101%
N=C(N)c1ccc(-c2ccc(-c3cc(Cl)cc(Cl)c3)s2)nc1,8.46% (active),8.67% (active),-17.5% (active),93.9%,59.1%,84.1%,46.7%,19.8%,94%,84.2%,97.5%,44.6%,-59.2% (active),-47% (active),-73.6% (active),28.1%,-75.3% (active),–
Oc1c(CN2CCOCC2)cc(COCc2ccccc2)c2cccnc12,13.4%,29.1%,14.5%,37.8%,24.5%,9.56% (active),16.2%,19.7%,68.4%,10.4%,36.4%,46.8%,28.9%,9.26% (active),21.6%,54.2%,35.6%,–
CSc1nn2c(-c3ccc4ccccc4c3)ccnc2c1C#N,13.8%,24.1%,23%,46.7%,1.79% (active),12.8%,20.5%,-26% (active),33.6%,18.8%,44%,-63.6% (active),9.09% (active),10% (active),-38.1% (active),52.2%,5.75% (active),–
COc1ccc2[nH]cc(-c3nc(-c4c[nH]c5c(Cl)nccc45)cs3)c2c1,18.1%,43.5%,28.9%,99.9%,68.6%,46.9%,54.7%,75.9%,38.7%,24.5%,51.3%,51.8%,1.95% (active),54.7%,36.4%,68.6%,33.3%,–
Cc1ccc(C(=O)Nc2cccc(C#Cc3cccc4[nH]nc(N)c34)c2)cc1C(F)(F)F,69.3%,66.9%,72.1%,59.9%,66.6%,84.3%,17.9%,82.7%,47.4%,46.3%,86.6%,62.4%,65.4%,59.8%,25.2%,51%,64.3%,–
CC/C=C\CCC/C=C1/C(=O)C=C[C@@H]1C/C=C\CCCC(=O)OC,2.36% (active),1.41% (active),14.2%,73.5%,76.6%,119%,84.2%,26.7%,37.2%,34.4%,-25% (active),-22.3% (active),3.05% (active),17%,–,8.12% (active),-20.6% (active),25.9%
COc1ccc(C(=O)Cn2c(C(=O)c3ccc(Cl)cc3)nc3ccccc32)cc1,26.9%,13%,69.9%,90.4%,62.4%,98.8%,39.7%,52%,47.2%,73.8%,88.8%,-8.55% (active),32.7%,20.4%,26.9%,72.7%,38.2%,–
CCNc1nc(O)c(/C=C2\C=Nc3ncccc32)s1,0.377% (active),29.1%,6.27% (active),8.67% (active),19.5%,-10.3% (active),21.7%,-2.07% (active),-15.1% (active),-9.7% (active),-50.4% (active),-0.802% (active),6.52% (active),3.97% (active),–,–,6.24% (active),29.7%
CC1(C)CC(=O)c2c(nn(-c3ccc(Br)cc3)c2-c2cn(-c3ccccc3)nc2-c2cccnc2)C1,112%,72.5%,97.6%,106%,84.5%,82.5%,93.9%,99.7%,98.1%,70.8%,86.9%,105%,91.4%,75.2%,–,106%,97.1%,94%
c1nc2ccc(-c3cc4ccc5[nH]ncc5c4c4c3CCCC4)cc2[nH]1,8.69% (active),58.1%,78.5%,69.3%,88%,50.2%,36%,89.5%,65.2%,60.3%,34.1%,21.2%,39.4%,59%,–,75.5%,30.8%,110%
CCN(CC)CCCN1C(=O)c2c(c(C)c3c(oc4ccc(O)cc43)c2C)C1=O,19.1%,-15.7% (active),-31.8% (active),103%,-35.5% (active),109%,75.2%,55.7%,81.2%,87.2%,96.6%,93.4%,-37% (active),65.8%,–,67%,70.7%,-62.9% (active)
COc1ccc(C(=O)/C=C/c2ccc(N3CCCCC3)cc2)cc1OC,73.3%,72.9%,92.8%,99.8%,65.3%,107%,95.4%,104%,103%,76.6%,87.4%,103%,102%,90.4%,82.7%,107%,98.9%,–
COc1cc2c(c(OC)c1OC)C(=O)CC(c1cccc(NC(=O)c3ccc(C#N)cc3)c1)O2 (stereo not given),41.7%,30.8%,40.9%,101%,63%,99.1%,85.5%,76.5%,90.3%,8.42% (active),43.7%,74%,95.9%,65.6%,–,101%,70.9%,50.7%
COc1cc(C2C(C(=O)OCc3ccccc3)=C(C)NC(C)=C2C(=O)OCc2ccccc2)cc(OC)c1OC,4.89% (active),-0.546% (active),34%,68.5%,37.6%,27.5%,38.7%,35.7%,46.4%,11.9%,34%,27.3%,40.3%,10.4%,17.1%,52%,19.4%,–
CCCCCN(CCCCC)CC(O)c1cc(C)c2ccc3cc(C(C)C)ccc3c2c1 (stereo not given),-12.9% (active),-18.6% (active),-35.9% (active),-28.2% (active),19.4%,85.6%,-12.8% (active),-47.7% (active),-24% (active),53.3%,90.5%,0.846% (active),-75.3% (active),-86.2% (active),-84.8% (active),-50.8% (active),-64.7% (active),–
CC1(C)N=C(N)N=C(N)N1c1cccc(CCc2ccccc2)c1,28.5%,26.5%,52.6%,49.2%,72.1%,58.9%,30.3%,22.8%,70.4%,37.7%,42.4%,47.5%,27.4%,23.8%,–,2.34% (active),21.9%,111%
